CYP2C9 inhib: human CYP2C9 inhibition; AID 777; P11712; 20% of 96,000 active; inhibition, % at 5 µM; CYP2C9 Supersomes, luciferin-H conversion, luminescence;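 active means blocking of liver enzyme CYP2C9 beyond about 50% at 5 µM, limit read from the data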
CYP2C9 activ: CYP2C9 (human) activation; P11712; recombinant CYP2C9, luciferin-H conversion, luminescence; hits give high values; factor 1 = untreated enzyme, 0 = blocked; activation factor at 5 µM; 1.4% of 96,000 active; AID 1024;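 active means activation factor of 2 or more for CYP2C9 at a 5 µM dose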
CYP2C19 activ: cytochrome P450 2C19 (human) activation; activation factor at 5 µM; 96,000 tested, under 10 active; AID 1025; P33261; recombinant CYP2C19, luciferin-H EGE luminescence; hits give high values; 0 = fully inhibited enzyme, 1 = untreated enzyme;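 active means activation factor of at least 2 at 5 µM in the primary screen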
Target sequence (P33261 whole entry, looked up): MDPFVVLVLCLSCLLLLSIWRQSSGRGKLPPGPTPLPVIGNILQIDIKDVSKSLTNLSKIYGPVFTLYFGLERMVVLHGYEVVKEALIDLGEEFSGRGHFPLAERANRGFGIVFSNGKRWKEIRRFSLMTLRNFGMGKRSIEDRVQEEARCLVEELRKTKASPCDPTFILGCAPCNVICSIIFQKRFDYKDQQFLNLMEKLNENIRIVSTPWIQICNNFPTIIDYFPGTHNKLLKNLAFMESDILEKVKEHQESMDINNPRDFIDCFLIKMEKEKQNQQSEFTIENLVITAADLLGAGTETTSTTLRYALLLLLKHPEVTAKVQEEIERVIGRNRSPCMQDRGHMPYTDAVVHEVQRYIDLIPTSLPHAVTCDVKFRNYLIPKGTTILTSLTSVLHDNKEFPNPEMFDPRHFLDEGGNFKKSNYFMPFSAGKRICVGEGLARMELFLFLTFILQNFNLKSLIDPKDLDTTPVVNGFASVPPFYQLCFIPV
CYP2C19 inhib: inhibitors of human CYP2C19; CYP2C19 Supersomes, luciferin-H EGE luminescence, 30 min; inhibition, % at 5 µM; 21% of 96,000 active; AID 778;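 active means CYP2C19 inhibition above a set limit at 5 µM in the primary screen, cut at about 50% in these data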
PLAP act: human PLAP activation; purified PLAP enzyme, luminescent substrate read-out; hits give high values; activation fold at 20 µM; 1.2% of 96,000 active; in the data active means activation fold above about 2
A number is an active result; 0 = inactive. A selection: hits, their analogues and other compounds. The true share with any hit is near 31%.

SMILES	CYP2C9 inhib	CYP2C9 activ	CYP2C19 activ	CYP2C19 inhib	PLAP act
O=C(c1cc2ccccc2c(=O)o1)N1CCCc2ccccc21	0	0	0	0	0
Cc1ccc(NC(=O)C(C)N2C(=O)C3C4CC(C(Br)C4Br)C3C2=O)cc1 (configuration not stated)	0	0	0	0	0
O=C(CCNS(=O)(=O)c1cccs1)NCc1ccco1	0	0	0	0	0
COc1ccc2[nH]c(=O)c(CN(C(=O)c3ccccn3)C3CCCCC3)cc2c1	63	0	0	0	0
COc1cc(CN(C)CC(=O)c2[nH]c(C)c(C(C)=O)c2C)ccc1OC(F)F	70	0	0	73	0
Cc1cccnc1NC(=O)Nc1cccs1	0	0	0	50	0
COc1ccc(C(=O)/C=C/c2ccc(OC)c(COc3ccc(F)cc3)c2)cc1	52	0	0	0	0
NC(=O)NCc1ccc(Cl)cc1	0	0	0	0	0
OCCN(Cc1ccccc1)Cc1ccc(Cl)cc1Cl	57.0	0	0	95.2	0
O=C(O)CCNS(=O)(=O)c1ccc(Oc2ccccc2)cc1	0	0	0	0	0
CN(CC(=O)O/N=C(\N)c1cccc([N+](=O)[O-])c1)S(=O)(=O)c1ccccc1	0	0	0	59	0
CNC(=O)/C=C1\NC(C)(C)Cc2c1ccc1ccccc21	0	0	0	67	0
CCOC(=O)C1C(=O)C=C(c2ccc(Br)cc2)CC1c1ccco1 (configuration not stated)	0	0	0	0	0
CCOc1ccccc1NC(=O)CSc1nnc(CNC(=O)c2ccco2)o1	0	0	0	0	0
FC(F)(F)c1cccc(-n2cccc2/C=N/n2cnnc2)c1	0	0	0	0	0
Cc1nc2ncnn2c(C)c1CCC(=O)Nc1ccc(S(=O)(=O)N2CCCCCC2)cc1	69	0	0	0	0
CCOCCCNC(=S)N1C2CCC1CC(NC(=O)NC1CCCCC1)C2 (configuration not stated)	0	0	0	0	0
O=C1CCCCCC1C1(O)C(=O)Nc2ccc(Br)cc21 (configuration not stated)	0	0	0	52	0
COc1ccc(-c2nnn(CC(=O)NCc3cccs3)n2)cc1OC	0	0	0	0	0
Cc1ccccc1-n1nc2c(c1NC(=O)c1c(-c3ccccc3Cl)noc1C)CSC2	50	0	0	0	0
O=C(Nc1ccc2nc(-c3ccc(Br)o3)[nH]c2c1)c1cccs1	67	0	0	0	0
Cc1nn(C(C)(C)C)c(OC(=O)c2ccc3c(c2)OCO3)c1Sc1ccccc1	0	0	0	0	0
CCCCc1nc(SCC(=O)Nc2cc(C)on2)n[nH]1	61	0	0	53	2.3
Cc1cc(NS(=O)(=O)c2ccc(NC(=O)CCCOc3ccc(Cl)cc3)cc2)no1	57.8	0	0	0	0
c1ccc(-c2csc3ncn4nnnc4c23)cc1	0	0	0	0	0
SMILES	CYP2C9 inhib	CYP2C9 activ	CYP2C19 activ	CYP2C19 inhib	PLAP act
CC(C)NC(=O)NC(=O)CSc1nncn1C	0	0	0	0	0
O=C(C1CCN(S(=O)(=O)N2CCOCC2)CC1)N1CCN(Cc2ccccc2)CC1	0	0	0	0	0
Cc1ccc(C(=O)CSc2nc3ccccc3o2)cc1	0	0	0	0	0
COc1cc(C(c2c(C)[nH][nH]c2=O)c2c(C)[nH][nH]c2=O)ccc1OS(=O)(=O)c1ccccc1	0	0	0	0	2.5
COC(=O)c1cc2sccc2n1CC(=O)Nc1cccc(SC)c1	0	0	0	0	0
O=C(COC(=O)Cc1ccsc1)NC1CCCCCC1	0	0	0	74	0
Cc1ccc(S(=O)(=O)c2nc(-c3ccccc3)oc2NCc2cccnc2)cc1	73	0	0	77	0
COC(=O)c1ccc(C)c(NC(=O)c2nn(C)c(=O)c3ccccc23)c1	0	0	0	0	0
Cc1cccc(NS(=O)(=O)c2ccc(Br)s2)n1	0	0	0	67.6	0
Cc1ccc(Nc2ncnc3c2oc2ccccc23)cc1	0	0	0	53.4	0
CCOC(=O)c1sc2ncn(/N=C/c3cccnc3)c(=O)c2c1C	0	0	0	0	2.1
Cc1ccc(O)c(C(=O)c2cnn(-c3ccccc3)c2)c1	0	0	0	0	0
Oc1ccc2[nH]cnc2c1CN1CCCCC1	0	0	0	0	0
Cc1ccc(NC(=O)c2ccco2)c(NC(=O)CN2C(=O)c3ccccc3C2=O)c1	0	0	0	0	0
O=S(=O)(c1ccc(Cl)cc1)c1ccccn1	0	2.1	0	0	0
CN1C(=O)N2CN(C3CCCCC3)CN3C(=O)N(C)C1C23 (configuration not stated)	0	0	0	0	0
O=C(CN1C(=O)c2ccccc2C1=O)Nc1ccccc1F	0	0	0	0	0
Cc1cnc(C(=O)Nc2ccc(-n3cnnn3)cc2)cn1	0	0	0	0	0
O=C(c1c(F)cccc1F)N(Cc1ccccn1)C1CCCC1	0	0	0	0	0
CC(Nc1ccccc1)C(=O)Nc1ccc(F)cc1 (configuration not stated)	0	0	0	0	0
COC(=O)c1[nH]c2cc(OC)ccc2c1NC(=O)CCN1CCN(c2ccccc2)CC1	67	0	0	0	0
CCOc1ccc(N2C(=O)CC(N3CCN(c4ccccc4F)CC3)C2=O)cc1 (configuration not stated)	0	0	0	0	0
CCOC(=O)CNC(=O)CSc1nc2cccnc2n1Cc1ccccc1	0	0	0	80	0
Cc1cccc(N2CCN(C(=O)Cn3ccc4ccccc4c3=O)CC2)c1C	0	0	0	0	0
COc1ccc(NS(=O)(=O)Cc2ccccc2)cc1OC	0	0	0	0	0
SMILES	CYP2C9 inhib	CYP2C9 activ	CYP2C19 activ	CYP2C19 inhib	PLAP act
CC1CC(C)CN(CCCNC(=O)Cn2ncn3cccc3c2=O)C1 (configuration not stated)	0	0	0	0	0
O=C(CS(=O)c1cccc(C(F)(F)F)c1)Nc1ccc(Cl)cc1Cl (configuration not stated)	0	2.1	0	99.6	0
O=c1c2ccccc2nc(/C=C/c2ccc([N+](=O)[O-])o2)n1CCCO	0	0	0	0	0
O=C1C2CC=C(Cl)CC2C(=O)N1CC1OCCc2ccccc21 (configuration not stated)	55	0	0	74	0
O=S(=O)(Nc1ccc(Cc2ccncc2)cc1)c1cccs1	99	0	0	100	0
CN(C(=S)NC(=O)CCCOc1ccc(Cl)cc1Cl)c1ccccc1	0	0	0	0	0

From PubChem
